Out of some 240,000 compounds screened, about 20 (0.008%) were called active. Inconclusive results (about 1%) are left out. Calls come from the whole dose curve; as a rule, active = well fitted inhibition curve with a large enough effect; inconclusive = small, poorly fitted or top-dose-only effect, or effect the other way; inactive = flat fitted curve, though single readings scatter. Only a sample is shown.
biological target: Alpha-galactosidase A (Homo sapiens) (UniProt P06280); experiment: qHTS Assay for Inhibitors and Activators of Human alpha-Galactosidase From Spleen Homogenate; conditions: 4MU-alpha-Gal fluorescence, 40 min; series mostly up to 80 µM; activity change, negative = inhibition: at the top concentration;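 note: 0% = enzyme with vehicle and -100% = no enzyme basal signal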
Sequence (P06280 32-429 limits assumed): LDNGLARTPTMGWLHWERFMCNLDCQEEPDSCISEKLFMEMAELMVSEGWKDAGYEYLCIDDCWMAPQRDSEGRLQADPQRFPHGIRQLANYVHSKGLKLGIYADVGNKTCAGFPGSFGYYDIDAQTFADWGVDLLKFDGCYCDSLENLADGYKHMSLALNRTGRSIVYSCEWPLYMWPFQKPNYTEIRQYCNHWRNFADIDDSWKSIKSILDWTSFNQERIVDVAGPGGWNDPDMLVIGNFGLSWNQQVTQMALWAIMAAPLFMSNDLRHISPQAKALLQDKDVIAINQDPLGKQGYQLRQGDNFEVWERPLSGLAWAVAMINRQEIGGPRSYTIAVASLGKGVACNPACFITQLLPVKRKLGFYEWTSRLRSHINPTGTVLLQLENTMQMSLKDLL
Text: NIH Chemical Genomics Center [NCGC] NIH Molecular Libraries Probe Production Centers Network [MLPCN] MLPCN Grant: R03 MH084842-01 Assay Submitter (PI): Wei Zheng NCGC Assay Overview: Alpha-galactosidase is a homodimeric glycoprotein that hydrolyzes the terminal alpha-galactosyl moieties from glycolipids and glycoproteins. Deficiency of this enzyme results in Fabry Disease with progressive accumulation of globotriaosylceramide and other glycosphingolipids in vascular endothelial cells that causes renal failure, myocardial infarction and stroke, and premature death in patients. It has been reported that the improper folding and trafficking of alpha-galactosidase resulting from genetic mutations may account for a significant number of Fabry patients. […] We optimized this alpha-galactosidase assay in 1536-well plate format for identification of novel small molecule inhibitors or activators with structures other than the sugar analogs in order to develop new pharmacological chaperones. In particular, this assay is directed towards discovering compounds active in more natural setting, tissue homogenate, that may have been missed by screens of the purified enzyme under more stringent conditions.
NCGC Assay Protocol Summary: This is a fluorogenic enzyme assay with 4-methylumbelliferyl-alpha-D-galactopyranoside as the substrate and human spleen homogenate containing alpha-galactosidase as the enzyme preparation. Upon hydrolysis of this fluorogenic substrate, the resulting product, 4-methylumbelliferone (which excites at 365 nm and emits at 440 nm) can be detected by a fluorescence plate reader. Data were normalized to the controls for basal activity (without enzyme) and 100% activity (with enzyme). The AC50 values were determined from concentration-response data modeled with the standard Hill equation. Assay buffer: 50 mM citric acid (titrated with potassium phosphate to pH 5.0), 0.01% Tween-20 (pH 5.0 is an optimal condition for this enzyme assay) 1536-well assay protocol for the alpha-galactosidase from human spleen homogenate: (1) Add 2 ul/well spleen homogenate (1 ug) (2) Add 23 nL compounds in DMSO solution. The final titration was 0.5 nM to 58 uM. (3) Add 2 ul of substrate (1 mM final) (4) Incubate at 37C for 40 min (5) Add 2 ul stop solution (1M NaOH and 1M Glycine mixture, pH 10) (6) Detect the assay plate in a ViewLux plate reader (PerkinElmer) with Ex=365 nm and Em=440nm. Keywords: Alpha-galactosidase, Fabry Disease, pharmacological chaperone, chaperone therapy, high throughput screening, alpha- galactosidase inhibitor, MLSMR, MLSCN, NIH Roadmap, qHTS and NCGC

Activity change, negative = inhibition, inactive:
CSc1ccc(S(=O)(=O)Nc2cccc(F)c2)cc1 3.92%
COC(=O)c1ccc(C(NC(=O)OCc2ccccc2)/C(F)=C/[C@@H](C)C(=O)O)cc1 (stereo partly specified) -4.12%
Cc1ccc(-c2csc(N(Cc3ccco3)C(=O)c3cccs3)n2)cc1 2.51%
O=C(Nc1cc(C(=O)Nc2ccc(S(=O)(=O)O)cc2)cc(C(=O)Nc2ccc(S(=O)(=O)O)cc2)c1)Nc1cc(C(=O)Nc2ccc(S(=O)(=O)O)cc2)cc(C(=O)Nc2ccc(S(=O)(=O)O)cc2)c1 3.78%
Cc1ccccc1OCCC(=O)OCC(=O)NC(C)c1ccccc1 (stereo unspecified) 1.89%
CC[C@H](C)[C@H](NC(=O)[C@H](Cc1ccc(O)cc1)NC(=O)[C@@H](NC(=O)[C@H](CCCN=C(N)N)NC(=O)[C@@H](N)CC(=O)O)C(C)C)C(=O)N[C@@H](Cc1cnc[nH]1)C(=O)N1CCC[C@H]1C(=O)N[C@@H](Cc1ccccc1)C(=O)O -0.483%
CC(=O)Nc1ccc(S(=O)(=O)N2N=NC3C2C2CC4C3(CN(C(=O)OC(C)(C)C)S4(=O)=O)O2)cc1 (stereo unspecified) -1.71%
CSCCC(NC(=O)c1cc([N+](=O)[O-])cc([N+](=O)[O-])c1)c1nc2ccccc2[nH]1 (stereo unspecified) 18.7%
CCOc1c2ccc(C(=O)NC3CCCc4ccccc43)cc2nn1CC (stereo unspecified) 5.93%
Cc1cc(C)c(NC(=O)C[N+](C)(C)CC(O)COc2cccc3ccccc23)c(C)c1 (stereo unspecified) -14%
CCOC(=O)Cc1csc(SCc2cc(=O)oc3cc(O)ccc23)n1 9.37%
CC1(C)CC(=O)c2cnc3nc4ccccc4n3c2C1 7.68%
COCC1CCCN(Cc2cn[nH]c2-c2cc3ccccc3o2)C1 (stereo unspecified) -8.79%
Cc1cc(Cl)ccc1C(=O)C1CCCN(C(=O)CCN2CCCO2)C1 (stereo unspecified) -13%
CC(C)Cn1c(N)c(C(=O)COC(=O)CN2C(=O)C3CC=CCC3C2=O)c(=O)n(C)c1=O (stereo unspecified) 1.23%
O=C(NNc1ccccc1Cl)C(O)(c1cccc(C(F)(F)F)c1)c1cccc(C(F)(F)F)c1 -3.52%
O=C(NCc1ccccn1)[C@]1(C(F)(F)F)C[C@H](CCc2ccccc2)CCCO1 2.9%
Cc1cccc(C)c1N1CCN(S(=O)(=O)N2CCCCC2)CC1 5.18%
Cc1cccc2nc(CSc3nc4[nH]ncc4c(=O)n3-c3cccc(Cl)c3)cc(=O)n12 5.01%
N#Cc1ncc(C(F)(F)F)cc1Oc1cccnc1 -18%
CNC(=O)[C@]1(C(F)(F)F)C[C@H](CCc2ccccc2)CCCO1 -17.7%
COc1ccc(C[C@H](C(=O)O)N2C(=O)c3ccc(C(=O)O)cc3C2=O)cc1 -9.39%
Cc1ccccc1N(C(=O)Cc1cccs1)C(C(=O)NC1CCCCC1)c1cn(C)nc1C (stereo unspecified) -4.95%
C[C@@H]1O[C@@H](OC[C@H]2O[C@@H](Oc3cc(O)c4c(c3)O[C@H](c3ccc(O)c(O)c3)CC4=O)[C@H](O)[C@@H](O)[C@@H]2O)[C@H](O)[C@H](O)[C@H]1O 3.44%
CCOC(=O)C1CCN(c2c(Nc3cc(C)cc(C)c3)c(=O)c2=O)CC1 -0.907%
NC(=O)NC(=O)CSc1nc2cc([N+](=O)[O-])ccc2n1-c1cccc(C(F)(F)F)c1 -1.63%
C[C@H]1CCC[C@@]2(C)CCCC[C@]12O 2.2%
C=C1CCN(C(CC(C)C)C(=O)NCc2cc(OC)c(OC)c(OC)c2)S(=O)(=O)c2ccccc21 (stereo unspecified) -16.2%
COc1ccc(C2/C=C\CN(Cc3ccco3)C(C)C(=O)N2Cc2ccc(F)cc2)cc1 (stereo unspecified) 4.4%
COc1cc(C2OC(c3cc(OC)c(OC)c(OC)c3)C(C)C2C)cc(OC)c1OC (stereo unspecified) 5.9%
COc1ccc(CN(C(=O)CSc2nnc(-c3ccc(OC)c(OC)c3)o2)c2ccc(F)cc2)cc1 10%
C=CCC(C)(O)c1ccco1 (stereo unspecified) -6.7%
CCCCCNC(=O)c1cccnc1SCC(=O)Nc1ccccc1OC -4.08%
CC1(C)CC(N2CCN(C(c3ccccc3)c3ccccc3)CC2)=CC(=[N+]2CCCCC2)C1 3.27%
COc1ccccc1C(=O)N1CCN=C1SCc1cccnc1 0.71%
O=C(NCCCn1ccnc1)c1cc(-c2ccccc2)on1 -0.698%
C=C(C)C1CC=C(C)C(O)C1 (stereo unspecified)
C=CCN1c2ccccc2[C@]23C[C@@H](C(=O)OC)N(S(=O)(=O)c4ccc([N+](=O)[O-])cc4)C2=NC(C(=O)OC)=C(C(=O)OC)[C@H]13 -4.05% [at 17.5 µM]
[O-][n+]1onc2c1CCc1[nH]c(-c3ccccc3)nc1-2 1.23%
CC(=O)CC(c1ccccc1)C1C(=O)Oc2ccccc2C1=O (stereo unspecified) -10.1%
Cc1nn(C)c(C(=O)NNC(=S)NC2CCCCC2)c1Cl 2.34%
NCCCCC(N)C(=O)O (stereo unspecified) 2.41%
Cn1c(SCC(=O)N/N=C/c2ccc(O)c(O)c2)nc2ccccc21 3.66%
O=c1cc(-c2ccc(O)cc2)oc2c([C@@H]3O[C@H](CO)[C@@H](O)[C@H](O)[C@H]3O)c(O)cc(O)c12 -17.6%
CCN(CC)c1ccc(/C=N/NC(=O)c2cnccn2)c(O)c1 -14.2%
O=C(NCCCO)/C(=C\C=C\c1ccccc1)NC(=O)c1ccccc1Cl 1.56%
COc1ccc(/C=N/Nc2ncnc3sc4c(c23)CCCC4)cc1O 4.96%
COc1ccccc1C1C(C#N)=C(N)Oc2c1c(-c1ccccc1)nn2-c1ccccc1 (stereo unspecified) 6.59%
CC[C@H](C)[C@H](NC(=O)[C@@H](N)CCC(=O)O)C(=O)N[C@@H](CC(C)C)C(=O)N[C@@H](CC(=O)O)C(=O)N[C@H](C(=O)N1CCC[C@H]1C(=O)N[C@@H](CO)C(=O)N[C@H](C(=O)O)[C@@H](C)O)C(C)C -4.11%
C[C@]1(C(=O)NCCc2c[nH]c3ccccc23)C=C[C@@H](Cc2ccccc2)N1C(=O)c1ccccc1
CCC1(CC)C(=O)C2=C3C1[C@H](C(=O)OC)C=C(C(=O)OC)C[C@H]3[C@H]1C(=O)N(Cc3ccccc3)C(=O)[C@H]1[C@H]2C (stereo partly specified) 6.6%
COc1ccc2c3c1O[C@H]1C[C@@H](O)C=C[C@@]31CCN(C)C2
OCCNCc1cccc(OCc2ccccc2Cl)c1 -3.03%
CC1=NN(C(=O)c2ccc(Br)cc2)C(O)(c2ccccc2)C1 (stereo unspecified) 6.29%
Cc1ccc(-c2nn(CC(C)(C)C)c3ncnc(N)c23)cc1 -4.25%
COc1ccc(-c2c(C)cc3oc(=O)cc(-c4ccccc4)c3c2C)cc1OC 1.37% [at 119 µM]

Source: PubChem BioAssay AID2107 (National Center for Advancing Translational Sciences (NCATS), 2009)
